Compounds with a hit are over-represented: about 27% of the library has one in this group of screens.
CYP2C19 inh: blockers of cytochrome P450 2C19 activity – biochemical, luminescence, ADME assay, primary screen; inhibition, % at 5 µM; AID 778, 2007; 96,000 compounds, 21% hits; CYP2C19 Supersomes, luciferin-H EGE luminescence, 30 min;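 active means CYP2C19 inhibition above a set limit at 5 µM in the primary screen, cut at about 50% in these data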;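 further: plate controls were negative control wells for no effect and 2.5 mM tranylcypromine positive control for full effect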
CYP2C19 act: human CYP2C19 activators, primary screen, biochemical, luminescence; Cytochrome P450 2C19 (Homo sapiens), P33261; recombinant CYP2C19, luciferin-H EGE luminescence; active compounds read high; 0 = fully inhibited enzyme, 1 = untreated enzyme; activation factor at 5 µM; 96,000 tested, under 10 active;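 active means activation factor of at least 2 at 5 µM in the primary screen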;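 further: 0 = wells with 2.5 mM tranylcypromine and 1 = vehicle-only wells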
EphB4 antag: EphB4-ephrin-B2 interaction antagonists, primary screen, biochemical, TNYL-RAW peptide probe, fluorescence polarization. Ephrin type-B receptor 4 (Homo sapiens), P54760. EphB4 LBD / TNYL-RAW-Alexa532 peptide. inhibition, % at 7 µM. 97,000 compounds, 0.15% hits. AID 720, 2007;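 active means inhibition above the screen-wide mean inhibition plus 3 SD, cut at about 15% in these data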;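 further: 0% = DMSO wells and 100% = excess unlabeled TNYL-RAW peptide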
CYP2C9 act: human CYP2C9 activators, primary screen, biochemical, luminescence. AID 1024, 2008. 96,000 compounds, 1.4% hits. recombinant CYP2C9, luciferin-H conversion; active compounds read high; factor 1 = untreated enzyme, 0 = blocked. Cytochrome P450 2C9 (Homo sapiens), P11712. activation factor at 5 µM;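 active means activation factor of 2 or more for CYP2C9 at a 5 µM dose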;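 further: 0 = sulfaphenazole-blocked wells and 1 = vehicle-only wells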
Target sequence (P11712 whole entry, looked up): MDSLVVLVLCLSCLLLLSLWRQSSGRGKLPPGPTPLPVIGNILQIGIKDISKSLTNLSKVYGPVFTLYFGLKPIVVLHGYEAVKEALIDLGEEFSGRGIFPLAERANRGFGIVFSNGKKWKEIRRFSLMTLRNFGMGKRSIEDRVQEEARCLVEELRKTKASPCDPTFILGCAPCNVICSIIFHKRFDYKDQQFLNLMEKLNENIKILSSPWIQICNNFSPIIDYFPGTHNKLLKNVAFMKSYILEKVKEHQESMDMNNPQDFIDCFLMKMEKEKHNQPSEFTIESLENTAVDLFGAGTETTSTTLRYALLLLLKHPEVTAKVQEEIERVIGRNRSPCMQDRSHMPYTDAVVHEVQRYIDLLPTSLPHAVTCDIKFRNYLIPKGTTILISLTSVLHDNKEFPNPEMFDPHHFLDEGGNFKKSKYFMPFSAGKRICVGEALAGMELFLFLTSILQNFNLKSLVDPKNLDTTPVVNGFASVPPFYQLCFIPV
CYP2C9 inhib: blockers of cytochrome P450 2C9 activity – biochemical, luminescence, ADME assay, primary screen; CYP2C9 Supersomes, luciferin-H conversion; inhibition, % at 5 µM; AID 777, 2007; P11712; 96,000 compounds, 20% hits;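 active means blocking of liver enzyme CYP2C9 beyond about 50% at 5 µM, limit read from the data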
Starred values were filed as active, the others as inactive; . = no result shown.

SMILES	CYP2C19 inh	CYP2C19 act	EphB4 antag	CYP2C9 act	CYP2C9 inhib
C=CCN1C(=O)C(Cc2ccc(OCC)cc2)S/C1=N\N=C\c1cccs1 (stereo not given)	30	0.7	2	0.5	54*
CNCc1ccccc1Sc1ccc(OC)cc1	65*	0.3	-8	0.9	10
O=C(Cn1cnc2c(nnn2Cc2ccccc2)c1=O)NCC1CCCO1 (stereo not given)	-6	1.1	.	1.1	-11
CCOC(=O)c1cccc2c1-c1ccccc1/C2=N/O	42	0.6	2	0.3	66*
Cc1nc2ccccc2n1-c1ccccc1	67*	0.3	2	0.6	40
Cc1cc(C)n(-c2cc(C)c(C)cc2Br)n1	26	0.7	2	1.1	-9
COC(=O)COc1ccc(S(=O)(=O)Nc2ccc(C(N)=O)cc2)cc1C	20	0.8	-4	0.5	55*
COC(=O)COc1ccc(NC(=O)C2CCCO2)cc1 (stereo not given)	18	0.8	5	1	4
COc1cc(/C=N/NC(=O)C2c3ccccc3Oc3ccccc32)ccc1O	8	0.9	9	0.5	53*
CCOC(=O)c1nn(-c2ccccc2)c(-c2ccccc2)c1C(=O)c1ccccc1	40	0.6	-2	0.4	59*
COc1ccc(-n2c(Cc3cccn3C)nnc2SCC(=O)Nc2cccc(NC(C)=O)c2)cc1	13	0.9	6	0.8	19
O=c1c2ccccc2nc(-c2ccco2)n1CCCn1ccnc1	69*	0.3	-1	0.3	65*
COc1cc(C)c(Br)cc1S(=O)(=O)N1CCCC1	96*	0	-1	2.8*	-178
CC1CCCCN1CCNC(=O)c1cc2c(-c3ccccc3F)nn(C)c2s1 (stereo not given)	3	1	0	0.9	14
O=C(C1CCCC1)N(c1ccccc1)C1C=CS(=O)(=O)C1 (stereo not given)	4	1	.	0.9	12
O=C(Nc1ccc(Cl)cc1)NC1CCCC1Cc1ccco1 (stereo not given)	38	0.6	-3	0.3	65*
O=C(Nc1ccc2c(c1)OCO2)C1CCN(C(=O)c2cccs2)CC1	15	0.9	.	0.6	39
COc1ccc2c(c1)N(C)C(=O)CC(c1ccccc1)=N2	94*	0.1	-3	0	98*
O=c1c(C(c2c(O)nc3n(c2=O)CCS3)c2cccc3ccccc23)c(O)nc2n1CCS2	-5	1	-7	1	4
Cc1[nH]n2c(=O)c3c(nc2c1-c1cccc2ccccc12)CCC3	26	0.7	-7	0.5	46
COC(=O)c1cc(COc2ccc3oc(C)c(C(=O)OC(C)C)c3c2)c(C)o1	88*	0.1	6	0.2	84*
CCOc1cc(-c2cn(S(=O)(=O)c3cccc4nsnc34)nc2N)cc(OCC)c1OCC	-3	1	-2	0.6	36
CCCCn1c(=O)[nH]c(=O)c2c1nc(COc1ccc(C#N)cc1)n2CCC	25	0.7	-2	0.1	90*
CCOCCCNC(=O)CCNS(=O)(=O)c1ccc(C)cc1	-3	1	5	1.6	-58
Cc1c(C(=O)NCCc2ccccc2)oc2ccc(S(=O)(=O)N3CCC4(CC3)OCCO4)cc12	63*	0.4	11	0.1	87*
SMILES	CYP2C19 inh	CYP2C19 act	EphB4 antag	CYP2C9 act	CYP2C9 inhib
COC(=O)c1sc(NC(=O)C(C)C)c(C(=O)OC)c1C	53*	0.5	-4	0.7	27
CCCCn1c(-c2csc3ccccc23)n[nH]c1=S	97*	0	-5	0.1	89*
Cc1ccc(OCC(=O)Nc2ccc(S(=O)(=O)Nc3onc(C)c3C)cc2)cc1	-2	1	0	0.9	12
O=C(c1ccco1)N(Cc1ccc([N+](=O)[O-])cc1)c1ccc(Cl)cc1	26	0.7	4	0.1	94*
Cc1ccc(S(=O)(=O)CC(=O)Nc2ccc(S(=O)(=O)Nc3onc(C)c3C)cc2)cc1	-6	1.1	6	0.3	67*
COc1cc(C2C3=C(Nc4ncnn42)c2ccccc2CC3)cc(OC)c1OC (stereo not given)	66*	0.3	-3	0.3	66*
O=S(=O)(Nc1ccc(F)cc1)N1CCCCCC1	99*	0	-2	0.3	67*
FC(F)(F)c1ccccc1NC(=S)N1CCN(c2ncccn2)CC1	42	0.6	-7	0.8	24
CCOC(=O)c1cc(-c2ccccc2)n(CC(=O)O)c1C	5	0.9	.	0.3	72*
COc1ccc(CN(C(=O)CSc2nnc(-c3ccccc3C)o2)c2ccc(F)cc2)cc1	.	.	-4	.	.
O=C(NCCN1CCCC1)c1cc(-c2ccncc2)nc2ccc(S(=O)(=O)N3CCOCC3)cc12	40	0.6	.	0.7	32
Nc1c(NC2CCCCC2)c2ccccc2oc1=O	35	0.7	3	0.8	17
COc1ccc2nc(/N=C\N(C)C)sc2c1	10	0.9	-5	1.1	-10
O=C(Nc1ccccc1C(=O)NCCCn1ccnc1)c1ccccc1	84*	0.2	2	0	96*
CN(C)CCn1c(=O)n(Cc2ccco2)c(=O)c2c3c(sc21)CCCCC3	6	0.9	6	0.8	16
O=c1cc(N2CCC3(CC2)OCCO3)[nH]c(=O)n1C1CCCCC1	7	0.9	-4	1	4
CCOP(=O)(OCC)C(C#N)=C1SCN(c2ccc(Cl)cc2)CS1	32	0.7	-7	0.4	61*
N#CC1=C(N)Oc2ccccc2C12C(=O)Nc1n[nH]c(-c3ccccc3)c12 (stereo not given)	-23	1.2	10	0.5	54*
CCOC(=O)c1cnc(-n2nc(C)cc2C)nc1Nc1ccc(OC)cc1	0	1	0	1	0
Cc1cc(-c2nnc3n2CCCCC3)c(C)n1-c1ccccc1	34	0.7	4	0.5	51*
COc1cc(CCC(=O)OCC(=O)Nc2nc(C)c(Cl)cc2Cl)cc(OC)c1OC	20	0.8	2	1.1	-13
Cc1ccc(C(=O)n2c3ccccc3c3ccccc32)cc1	7	0.9	0	0.2	78*
COc1cccc(-c2nc(N3CCCCC3C)c3ccccc3n2)c1O (stereo not given)	24	0.8	-4	0.2	84*
CCn1c(SCC(=O)N2CCOCC2)nnc1-c1cccs1	7	0.9	5	0.9	10
CCCCn1ccnc1C(=O)c1cccc(S(=O)(=O)N2CC(C)CC(C)C2)c1 (stereo not given)	79*	0.2	4	0.1	90*
SMILES	CYP2C19 inh	CYP2C19 act	EphB4 antag	CYP2C9 act	CYP2C9 inhib
Cc1cc(Nc2ccc(Cl)cc2)n(-c2ccccc2)n1	59*	0.4	-4	0.3	70*
COc1ccc(Cl)cc1NC(=O)N1CCN(CCc2ccccc2)CC1	73*	0.3	2	2.3*	-130
CCCOc1ccc(C(=O)NCCCn2ccnc2)cc1	90*	0.1	-3	0.6	41
Cc1nn(Cc2ccccc2)c2c1C(c1ccc(Cl)cc1)C(C#N)=C(N)O2 (stereo not given)	.	.	-4	.	.
COc1cc(CNc2ccc(N3CCOCC3)c(C(=O)O)c2)ccc1OCC(N)=O	-13	1.1	.	1.1	-11
O=c1[nH]c2ccc(Cl)cc2c(-c2ccccc2)c1N1CCN(c2ccccn2)CC1	-8	1.1	.	0.6	39

Compound activity from PubChem.
